The whole screen tested about 360,000 compounds, of which about 11,000 (3.1%) were called active. The entries come from a sample that favours actives as a whole. Values without a mark were called inactive. Rule as the data show it: active = activity change below about -30%; inactive = the rest.
biological target: D(1A) dopamine receptor (Homo sapiens) (UniProt P21728); experiment: Antagonist of Human D 1 Dopamine Receptor: qHTS; conditions: HEK293 TREx D1 cells, calcium flux, dopamine EC80; at 10 µM; hits give low values
Sequence (P21728 whole entry, looked up): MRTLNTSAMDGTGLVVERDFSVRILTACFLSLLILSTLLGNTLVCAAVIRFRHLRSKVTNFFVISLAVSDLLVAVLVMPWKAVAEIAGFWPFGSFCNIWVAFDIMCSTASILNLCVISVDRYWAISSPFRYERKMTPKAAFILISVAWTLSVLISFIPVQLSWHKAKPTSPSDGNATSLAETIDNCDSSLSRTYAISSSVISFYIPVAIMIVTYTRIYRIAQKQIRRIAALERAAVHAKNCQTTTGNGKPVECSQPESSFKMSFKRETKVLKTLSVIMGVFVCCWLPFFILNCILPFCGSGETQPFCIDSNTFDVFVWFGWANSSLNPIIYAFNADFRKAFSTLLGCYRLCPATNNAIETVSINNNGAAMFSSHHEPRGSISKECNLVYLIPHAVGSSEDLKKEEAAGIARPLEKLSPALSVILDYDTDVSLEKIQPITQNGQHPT
Excerpt: Dopamine receptors (DARs) are involved in the etiology and/or therapy of a number of neuropsychiatric and endocrine disorders. For instance, all receptor-based antiparkinsonian drugs work via stimulating the […] DAR subtype whereas all FDA-approved antipsychotic agents are antagonists of this receptor. […] There are three different types of allosteric modulators that we are seeking, two of which will stimulate or augment receptor signaling, allosteric agonists and potentiators, while the third, allosteric antagonists, will attenuate receptor signaling. The present primary screening assay measures compound antagonism after an EC80 addition of dopamine by tracking calcium flux in a […], inducible Hek293 Trex D1 cell line. NIH Chemical Genomics Center [NCGC] NIH Molecular Libraries Probe Centers Network [MLPCN] MLPCN Grant: NS064831-01 Assay Submitter (PI): David Sibley
Freshly passaged cells are plated in 1536 well black, clear bottom plates at a density of 4000 cells/well in 3 ul of complete media containing 1x tetracycline inducer. After an overnight incubation at 30 C in 5% CO2, cells are loaded with 2 ul of the no wash Calcium Assay Kit (ABD Bioquest) and incubated at room temperature for 30 to 90 minutes. Agonist read: A 10 cycle (1 second/cycle) baseline measurement is taken and then the FDSS online 1536 pintool delivers 23 nl of compound library (as well as dopamine controls) to the plate. The plate is measured for kinetically at 1 cycle/sec for 180 seconds. Following the 180 second read, 1 ul of an EC80 (negative modulation assay) is delivered by an onboard pipette head. Measurements are taken kinetically for an additional 180 seconds.
% is scaled to controls: 0 for no effect and ±100 for the full control effect.

Compound	activity change, negative = inhibition
O=C(Cc1c[nH]c2ccccc12)OCCOC(=O)Cc1c[nH]c2ccccc12	-32.2% (active)
CC(C)CCN(C(=O)Nc1ccc(Cl)c(Cl)c1)C(C)c1cccs1 (configuration not stated)	-22.4%
O=C(Nc1nnc(S(=O)(=O)N2CCCc3ccccc32)s1)c1cccc(F)c1	-7.22%
NCCCC[C@@H]1NC(=O)[C@H](CCC(=O)O)NC(=O)c2cc([N+](=O)[O-])cc(I)c2NCC[C@@H](C(N)=O)NC1=O	-2.74%
O=c1c2ccccc2[nH]c(=S)n1CCN1CCC(=C(c2ccc(F)cc2)c2ccc(F)cc2)CC1	-22.1%
CCCCCOc1ccc(CSC2=NCCN2)cc1[N+](=O)[O-]	-42.1% (active)
Cc1ccc(S(=O)(=O)N2CCC(C(=O)Nc3cc(C)ccc3C)CC2)cc1	7.91%
C#CCOCCOCCOCCNc1nc(N2CCN(C(=O)[C@H](CCC(=O)O)n3cc(C(N)CO)nn3)CC2)nc(N2CCN(C(=O)[C@H](Cc3ccc(O)cc3)n3cc(C(N)[C@H](C)CC)nn3)CC2)n1 (some centres not stated)	-34.5% (active)
COc1ccc(-c2[nH]c3c(c2-c2c(-n4cccc4)n(C)c(=O)n(C)c2=O)c(=O)n(C)c(=O)n3C)cc1	1.12%
CCOC(=O)c1ccc(NC(=O)c2ncn(-c3ccccc3)n2)cc1	-18.3%
COc1ccc(Cn2ccn(Cc3cccc(OC)c3)c(=O)c2=O)cc1	-44.5% (active)
O=C(CCCN1CCc2[nH]c3ccc(F)cc3c2C1)c1ccc(F)cc1	-73% (active)
CC(=O)N1CCCc2cc(S(=O)(=O)Nc3ccc(Cl)cc3F)ccc21	-13.2%
Cc1ccc(-c2ccc(CCC(=O)O)n2-c2ccc(C(N)=O)cc2)cc1	-5.89%
COC(=O)c1ccc(C2C(C(=O)Nc3ccccc3)=C(C)Nc3nc4ccccc4n32)cc1 (configuration not stated)	6.56%
CCc1ccc(NC(=O)CC2C(=O)NCCN2C(=S)Nc2ccccc2)cc1 (configuration not stated)	-31.7% (active)
COc1ccc(CNC(=O)C2CCN(S(=O)(=O)N3CCOCC3)CC2)cc1	-42.3% (active)
COCCCn1c(Cc2csc(Nc3cccc(Cl)c3)n2)nnc1SCC(=O)OC1CCCCC1	12.9%
CCOC(=O)CN1C(C(=O)c2ccccc2)=C(OC(=O)C(C)(C)C)c2ccccc2S1(=O)=O	-13.9%
CC1CCCN(c2csc3ccc(F)cc3c2=O)C1 (configuration not stated)	-8.32%
CCCCC(=O)OC1=CN(Cc2ccccc2)S(=O)(=O)c2ccccc21	-18.6%
COc1ccc2c(c1)CCc1c(C(=O)Nc3cc(C)ccc3O)noc1-2	-13.5%
Cc1c(C(=O)NCC2CCCO2)sc2nc(-c3ccccc3)cn12 (configuration not stated)	2.03%

Compound	activity change, negative = inhibition
CSc1ccc(CCNC(=O)c2ccc3c(c2)nc2n3CCOC2)cc1	11.3%
COc1c(Cl)cc(C(=O)N(Cc2ccccc2F)C2CCS(=O)(=O)C2)cc1Cl (configuration not stated)	-0.91%
CN(Cc1ccccc1)C(=O)COc1ccccc1	2.23%
CC(=O)c1ccc(NC(=O)CCc2nc(-c3ccc(C)cc3)no2)cc1	6.08%
COc1ccc(Nc2ncnc3sc(C)cc23)cc1	-13.7%
COc1ccc(CNc2ccc3c(c2)CCC3)cc1OC	9.59%
COc1cc(OC)c(NC(=O)c2nc(-c3ccncc3)no2)cc1Cl	-32.7% (active)
Cc1cc(-c2ccc(S(=O)(=O)N3CCc4ccccc4C3)s2)on1	-15.7%
Cc1ccc(C(=O)N2CCN(S(=O)(=O)N3CCOCC3)CC2)cc1	-3.63%
Cc1ccc(Cl)cc1N1CCN(C(=O)CN2C(=O)COc3ccc(S(=O)(=O)N4CCOCC4)cc32)CC1	3.53%
Cc1cc(-c2ccc(S(=O)(=O)N3CCN(c4cccc(C(F)(F)F)c4)CC3)s2)on1	-24.5%
COc1ccc(OC)c(-c2csc(-c3c(N)c(C(=O)c4ccccc4)n4ccccc34)n2)c1	-9.07%
CCOC(=O)[C@@H]1[C@H]2COc3cc(OC)ccc3[C@@H]2N2C(=O)N(c3cccc(C)c3)C(=O)[C@@]12C	-0.419%
Cc1ccc(-c2onc(C)c2C)cc1S(=O)(=O)Nc1ccccn1	-4.41%
CCCOC(=O)c1c(NC(=O)c2cc3nc(-c4ccc(OC)cc4)cc(C(F)(F)F)n3n2)sc2c1CCCC2	1.36%
O=C(c1cccs1)c1cn(CCOc2ccc(Cl)cc2)c2ccccc12	-2.17%
N=c1n(CCc2ccccc2)c2ccccc2n1Cc1ccccc1F	-72.5% (active)
CCN(Cc1ccccc1)S(=O)(=O)c1ccc2c(c1)CCCN2C(C)=O	-20%
COc1cccc(CNc2nccn(-c3ccc(OC)c(OC)c3)c2=O)c1	6.9%
Cc1ccc(CSc2ccc(S(=O)(=O)N3CCCCC3)cn2)cc1	2.76%
O=C(CSc1oc(-c2ccco2)nc1S(=O)(=O)c1ccccc1)c1ccc(Cl)cc1	-17.4%
CC1=C(C(=O)N2CCN(c3cccc(C(F)(F)F)c3)CC2)C2(CCCCC2)OC1=O	-3.32%
O=C(COc1ccccc1F)NNC(=O)c1ccc(N2CCCCC2)c([N+](=O)[O-])c1	-3.15%

Compound	activity change, negative = inhibition
COc1ccc(C(=O)Nc2ccc(-n3nncc3-c3ccccc3)cc2)cc1OC	-8.31%
CN(C)CCCNC(=S)N1CCC(c2nc3ccccc3[nH]2)CC1	7.97%
COc1ccc(-c2cc(-c3nc(-c4cc(OC)c(OC)c(OC)c4)no3)[nH]n2)c(OC)c1	27%
CC(=O)N1CCN(c2ccc(NCc3ccc(C(C)C)cc3)cc2)CC1	-50.6% (active)
Cc1ccc2[nH]c(=O)c(CN(CCCN(C)C)C(=O)Nc3cccc(Cl)c3)cc2c1	-39.7% (active)
CC(=O)c1ccc(NC(=O)c2nc(-c3ccc(C)cc3)n3c2CCCCC3)cc1	-2.03%
COc1ccccc1CN(C)C(=O)C1(c2ccc(Cl)cc2)CC1	-0.3%
COc1ccccc1N1CCN(Cc2cc(OC)c3c(c2)OCO3)CC1	-0.813%
COc1ccc(CCNC(=O)c2ccccc2OCc2ccccc2)cc1	-35% (active)
COc1cccc(Cn2cc(/C=N/NC(=O)c3cc(O)cc(O)c3)c3ccccc32)c1	3.21%
CCOC(=O)c1c(-c2ccc(OC)cc2)oc2ccc(OCc3ccc(C(=O)OC)cc3)cc12	4.56%
COc1ccc(Cl)cc1C(=O)NCc1cn(C)nc1C	-31.1% (active)
CSc1cccc(NC(=O)CN2C(=O)CCc3cc(S(=O)(=O)N4CCCCC4)ccc32)c1	-0.775%
O=C(NNC(=O)c1ccc(-n2cncn2)c([N+](=O)[O-])c1)c1ccccc1	-5.21%
COC(=O)c1ccc(C2C(Oc3ccccc3C)C(=O)N2CCc2ccc(OC)c(OC)c2)cc1 (configuration not stated)	-49.6% (active)
O=C(c1ccc(Cl)c([N+](=O)[O-])c1)N1CCN(c2ccccc2)CC1	-35.8% (active)
CCOc1cc(C)c(Cl)cc1S(=O)(=O)n1nnc2ccccc21	-41.9% (active)
COc1ccccc1CNC(=O)CCn1c(=O)c2ccccc2n(CC(=O)Nc2ccc(Br)cc2F)c1=O	0.197%
Cc1ccccc1CNC(=O)Cn1c(C)c2cnn(-c3ccccc3)c(=O)c2c1C	-7.63%
CCNS(=O)(=O)c1ccc(NC(=O)CSc2nc(-c3ccco3)cc(C(F)(F)F)n2)cc1	7%
Cn1c(C(=O)Nc2cccc(C(F)(F)F)c2)cc2c(=O)n3ccccc3nc21	-9.44%
COc1ccc(C2C(=O)N(C3CCCCCC3)CC(=O)N2CCc2ccc(Cl)cc2)cc1OC (configuration not stated)	6.57%
Brc1cc(/C=N/n2cnnc2)oc1Br	-2.4%

Compound	activity change, negative = inhibition
COc1ccccc1N1CCN(C(=O)CCS(=O)(=O)c2ccc3c(c2)NC(=O)C(C)S3)CC1 (configuration not stated)	5.52%
O=C(NCCc1ccccc1)c1cnc2sc(N3CCCC3)nn2c1=O	8.92%
CCC(=O)N1CCc2cc(S(=O)(=O)NC(C(=O)N3CCc4ccccc4C3)C(C)C)ccc21 (configuration not stated)	-32.3% (active)
CCOc1cccc(NC(=O)c2ccc(F)c(S(=O)(=O)N(CC)c3cccc(C)c3)c2)c1	16.1%
Cc1ccc(NC(=O)CN2c3ccccc3S(=O)(=O)c3ccccc32)cc1F	-3%
CSCCC(NC(=O)c1ccccc1)C(=O)N1CCN(Cc2ccc(Cl)cc2)CC1 (configuration not stated)	18.2%
CCOc1ccc(N(Cc2ccccc2)C(=O)c2nc(S(C)(=O)=O)ncc2Cl)cc1	-4.67%
O=C(c1ccc(Br)cc1)N(Cc1cccs1)c1ccc(F)cc1	-5.47%
CCOc1cc(NC(=O)Nc2ccccc2)c(OCC)cc1NC(=O)CC	0.545%
CC1Cc2cc(S(=O)(=O)CCC(=O)NCc3ccc(Cl)cc3)ccc2N1C(=O)C1CC1 (configuration not stated)	-19.3%
Cc1ccc(N(CC(=O)NCC(C)c2ccccc2)S(=O)(=O)N(C)C)cc1 (configuration not stated)	-3.48%
O=C(Nc1ccc(F)cc1)N1CCCC(c2nc3c(nnn3Cc3ccccc3Cl)c(=O)[nH]2)C1 (configuration not stated)	2.43%
CCOC(=O)N1CCN(CC(=O)n2c(C)c(C)c3ccccc32)CC1	6.89%
O=C1c2cccc3c([N+](=O)[O-])ccc(c23)C(=O)N1CC1CCCO1 (configuration not stated)	-30.6% (active)
CN1CCN(S(=O)(=O)c2ccc(NC(=O)C3CCCO3)cc2)CC1 (configuration not stated)	-2.7%
CC(=O)c1cccc(NC(=O)CSc2nc3c(c(=O)[nH]2)CCC3)c1	-6.03%
Cc1ccc2c(=O)cc(C(=O)Nc3sc4c(c3C(=O)NCc3cccnc3)CCCC4)oc2c1	-10.7%
O=C1CN(C(=O)Nc2ccccc2C(F)(F)F)C(c2ccccc2)c2c(sc3c2CCCC3)N1 (configuration not stated)	-10.2%
CCc1nc(-c2cc(S(=O)(=O)N3CCN(c4ccc(OC)cc4)CC3)ccc2OC)no1	-58.8% (active)
Cc1cccc(NC(=O)Cn2nc(-c3ccc(Cl)cc3)c3ccccc3c2=O)c1	6.9%
Cn1ccc2cc(S(=O)(=O)N3CCCC(C(=O)NCc4ccccc4F)C3)ccc21 (configuration not stated)	-17.1%
O=C(Nc1ccc2nc(SCCOc3ccccc3)sc2c1)c1ccco1	-3.21%
O=C(c1ccc2c(c1)N(Cc1ccccc1)C(=O)c1ccccc1S2(=O)=O)N1CCCC1	1.23%
